Assay results from PubChem BioAssay AID1159580 (chemical genetic matrix, 2015).
Several values for one entry are separate records, joined by “and”; a condition that tells them apart may be missing. Equal entries are not always repeated. Among all 5,500 compounds or so, about 2,000 (36%) were called active. Not shown: some 18% with an inconclusive outcome. Cut-off read from the data, not from the text of the source: active = normalized growth mostly below about 0.91 (no sharp cut-off); inconclusive = no clear call, values can overlap the other calls; inactive = mostly above about 0.92. The list shows a part of the results.

Assay: chemical genetic growth profiling, strain panel (AID 1159580);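 note: tested at 20 µM; growth read once vehicle control cultures reached saturation at 30 °C; 1 = growth at the plate median or of vehicle wells; lower values mean less growth of the strain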
Settings: S. cerevisiae deletion strains, growth OD

Measured: normalized growth

O=C(O)C1(O)C[C@@H](O)C(O)[C@H](O)C1 (stereo partly drawn)
inactive: locus YAL021C, strain ccr4, hits give low values 0.984 | locus YAL026C, strain drs2, hits give low values 0.985 | locus YAL030W, strain snc1, hits give low values 0.987 | locus YBL061C, strain skt5, hits give low values 0.968 | locus YBR009C, strain hhf1, hits give low values 1 | locus YBR021W, strain FUR4, hits give low values 1.01 | locus YBR023C, strain chs3, hits give low values 0.97 | locus YBR171W, strain sec66, hits give low values 0.983 | locus YBR229C, strain ROT2, hits give low values 1 | locus YBR231C, strain swc5, hits give low values 0.983 | locus YBR279W, strain paf1, hits give low values 0.985 | locus YCL011C, strain gbp2, hits give low values 0.978 | locus YCL016C, strain dcc1, hits give low values 0.973 | locus YCL029C, strain bik1, hits give low values 1.03 | locus YCL069W, strain vba3, hits give low values 0.988 | locus YCR088W, strain abp1, hits give low values 0.979 | locus YDL005C, strain med2, hits give low values 0.957 | locus YDL035C, strain GPR1, hits give low values 0.99 | locus YDL040C, strain nat1, hits give low values 0.979 | locus YDL074C, strain BRE1, hits give low values 1.04 | locus YDL101C, strain DUN1, hits give low values 1.01 | locus YDL185W, strain tfp1, hits give low values 1.02 | locus YDL192W, strain arf1, hits give low values 1.02 | locus YDR001C, strain nth1, hits give low values 0.975 | locus YDR069C, strain doa4, hits give low values 0.993 | locus YDR101C, strain arx1, hits give low values 1.02 | locus YDR137W, strain rgp1, hits give low values 0.996 | locus YDR150W, strain NUM1, hits give low values 1.01 | locus YDR159W, strain sac3, hits give low values 1 | locus YDR162C, strain NBP2, hits give low values 1.02 | locus YDR195W, strain ref2 0.959 | locus YDR297W, strain sur2, hits give low values 0.995 | locus YDR318W, strain mcm21, hits give low values 0.997 | locus YDR334W, strain swr1, hits give low values 0.962 | locus YDR335W, strain msn5, hits give low values 0.978 | locus YDR388W, hits give low values 1.01 | locus YDR392W, strain spt3, hits give low values 0.994 | locus YDR502C, strain sam2, hits give low values 1.01 | locus YEL003W, strain gim4, hits give low values 0.983 | locus YEL037C, strain rad23, hits give low values 0.98 | locus YEL061C, strain CIN8 (second series), hits give low values 0.98 | locus YEL061C, strain CIN8, hits give low values 1.01 | locus YER015W, strain faa2, hits give low values 0.975 | locus YER016W, strain bim1, hits give low values 0.967 | locus YER110C, hits give low values 1.02 | locus YER111C, strain swi4, hits give low values 0.966 | locus YER155C, strain BEM2 (second series), hits give low values 0.969 | locus YER155C, strain BEM2, hits give low values 1 | locus YER167W, strain BCK2, hits give low values 0.996 | locus YFR010W, strain ubp6, hits give low values 0.992 | locus YGL078C, strain dbp3, hits give low values 0.998 | locus YGL086W, strain mad1, hits give low values 1.05 | locus YGL167C, strain pmr1, hits give low values 0.976 | locus YGL173C, strain kem1, hits give low values 0.973 | locus YGL227W, strain vid30, hits give low values 0.979 | locus YGL240W, strain doc1, hits give low values 0.975 | locus YGL248W, strain PDE1, hits give low values 1 | locus YGL253W, strain hxk2, hits give low values 0.989 | locus YGR135W, strain pre9, hits give low values 1.01 | locus YGR229C, strain SMI1, hits give low values 1.02 | locus YGR252W, strain gcn5, hits give low values 0.954 | locus YHR013C, strain ard1, hits give low values 0.964 | locus YHR027C, strain rpn1, hits give low values 0.994 | locus YHR030C, strain SLT2, hits give low values 1.01 | locus YHR079C, strain IRE1 (second series), hits give low values 1.01 | locus YHR079C, strain IRE1, hits give low values 1 | locus YHR094C, strain hxt1, hits give low values 1.01 | locus YHR129C, strain ARP1, hits give low values 1.01 | locus YHR142W, strain chs7, hits give low values 0.982 | locus YHR200W, strain rpn10, hits give low values 1.01 | locus YIL066C, strain RNR3, hits give low values 1.01 | locus YIL073C, strain SPO22, hits give low values 1.06 | locus YIL125W, strain kgd1, hits give low values 1.02 | locus YIR030C, strain dcg1, hits give low values 1.01 | locus YJL092W, strain hpr5, hits give low values 0.979 | locus YJL095W, strain BCK1 (second series), hits give low values 0.997 | locus YJL095W, strain BCK1, hits give low values 0.993 and 1 | locus YJL115W, strain asf1, hits give low values 0.974 | locus YJL129C, strain trk1, hits give low values 0.984 | locus YJL134W, strain LCB3, hits give low values 1.01 | locus YJL154C, strain vps35, hits give low values 0.971 | locus YJL164C, strain tpk1, hits give low values 0.981 | locus YJL166W, strain qcr8, hits give low values 1.01 | locus YJL168C, strain set2, hits give low values 1.01 | locus YJL187C, strain SWE1 (second series), hits give low values 1.01 | locus YJL187C, strain SWE1, hits give low values 0.98 | locus YJR043C, strain POL32, hits give low values 1.01 | locus YJR066W, strain TOR1, hits give low values 0.957 | locus YKL009W, strain mrt4, hits give low values 1.01 | locus YKL068W, hits give low values 1.01 | locus YKL085W, strain MDH1 (second series), hits give low values 1.01 | locus YKL085W, strain MDH1, hits give low values 1.01 | locus YKL160W, strain elf1, hits give low values 0.978 | locus YKR001C, strain vps1, hits give low values 1.04 | locus YKR026C, strain gcn3, hits give low values 0.986 | locus YKR091W, strain srl3, hits give low values 0.986 | locus YLL001W, strain dnm1, hits give low values 0.962 | locus YLL026W, hits give low values 0.978 | locus YLL041C, strain sdh2, hits give low values 1 | locus YLR027C, strain aat2, hits give low values 0.981 | locus YLR039C, strain RIC1, hits give low values 1.07 | locus YLR058C, strain SHM2, hits give low values 1.01 | locus YLR102C, strain apc9, hits give low values 1.01 | locus YLR113W, strain HOG1, hits give low values 1.02 | locus YLR221C, strain rsa3, hits give low values 0.987 | locus YLR258W, strain gsy2, hits give low values 0.973 | locus YLR262C, strain YPT6 (second series), hits give low values 1.04 | locus YLR262C, strain YPT6, hits give low values 1.1 | locus YLR268W, strain sec22, hits give low values 1.04 | locus YLR320W, strain mms22, hits give low values 0.974 | locus YLR330W, strain CHS5, hits give low values 1 | locus YLR342W, strain FKS1 (second series), hits give low values 1.01 | locus YLR342W, strain FKS1, hits give low values 0.976 | locus YLR357W, strain rsc2, hits give low values 0.995 | locus YLR370C, strain arc18, hits give low values 0.992 | locus YLR371W, strain rom2, hits give low values 1.02 | locus YLR384C, strain iki3, hits give low values 0.983 | locus YLR418C, strain cdc73, hits give low values 1.01 | locus YML016C, strain PPZ1, hits give low values 1.01 | locus YML032C, strain rad52, hits give low values 0.989 | locus YML120C, strain ndi1, hits give low values 0.968 | locus YML124C, strain tub3, hits give low values 1.01 | locus YMR058W, strain fet3, hits give low values 0.964 | locus YMR078C, strain ctf18, hits give low values 1.02 | locus YMR125W, strain sto1, hits give low values 0.972 | locus YMR129W, hits give low values 0.976 | locus YMR205C, strain PFK2, hits give low values 0.984 | locus YMR223W, strain ubp8, hits give low values 1 | locus YMR231W, strain pep5, hits give low values 0.972 | locus YMR263W, strain SAP30, hits give low values 1.01 | locus YMR307W, strain GAS1, hits give low values 0.994 | locus YNL067W, strain RPL9B, hits give low values 1.01 | locus YNL071W, strain lat1, hits give low values 0.989 | locus YNL183C, strain NPR1, hits give low values 0.953 | locus YNL209W, strain ssb2, hits give low values 0.983 | locus YNL233W, strain BNI4, hits give low values 1.01 | locus YNL248C, strain rpa49, hits give low values 0.98 | locus YNL250W, strain rad50, hits give low values 1.02 | locus YNL271C, strain bni1, hits give low values 1.02 | locus YNL298W, strain CLA4, hits give low values 1.02 | locus YNL307C, strain MCK1, hits give low values 1.02 | locus YNL322C, strain KRE1 (second series), hits give low values 0.969 | locus YNR049C, strain mso1, hits give low values 0.963 | locus YNR052C, strain pop2, hits give low values 0.999 | locus YOL012C, strain htz1 0.956 | locus YOL147C, strain pex11, hits give low values 1.02 | locus YOR001W, strain rrp6, hits give low values 1 | locus YOR061W, strain CKA2, hits give low values 1.01 | locus YOR069W, strain VPS5, hits give low values 1.01 | locus YOR070C, strain gyp1, hits give low values 0.962 | locus YOR080W, strain dia2, hits give low values 0.972 | locus YOR083W, strain WHI5, hits give low values 0.981 | locus YOR106W, strain vam3, hits give low values 1 | locus YOR136W, strain idh2, hits give low values 1.03 | locus YOR144C, strain elg1, hits give low values 1.02 | locus YOR184W, strain ser1, hits give low values 1.01 | locus YOR231W, strain MKK1, hits give low values 0.997 | locus YOR265W, strain rbl2, hits give low values 0.989 | locus YOR270C, strain vph1, hits give low values 1.03 | locus YOR290C, strain snf2, hits give low values 0.992 | locus YOR316C, strain cot1, hits give low values 1.01 | locus YPL051W, strain arl3, hits give low values 0.992 | locus YPL055C, strain LGE1, hits give low values 1.01 | locus YPL078C, strain atp4, hits give low values 0.982 | locus YPL106C, strain sse1, hits give low values 0.961 | locus YPL240C, strain hsp82, hits give low values 1.01 | locus YPL241C, strain CIN2, hits give low values 1.02 | locus YPL256C, strain CLN2, hits give low values 0.992 | locus YPR119W, strain clb2, hits give low values 1.01 | locus YPR141C, strain kar3, hits give low values 1.01 | locus YPR163C, strain tif3, hits give low values 1.03 | locus YPR167C, strain met16, hits give low values 1.01 | strain wtn01, hits give low values 1.05
